Rows were chosen to be rich in hits. Some 2.4% of all compounds tested hit in one or more screens of this group.
SENP6 block – SENP6 protease inhibitors, primary screen, biochemical, luminescence, uHTS; Recombinant SENP6 catalytic domain, aminoluciferin luminescence; inhibition, % at 10 µM; 330,000 compounds, 1.8% hits;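 active = inhibition above about 50% at the single tested dose, limit read from the data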
Platelet DG rel – inhibitors of platelet dense granule secretion, primary screen, cell-based, MLPCN, human platelets | human platelet-rich plasma, SFLLRN dense granule ATP release, luminescence | inhibition, %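 (compounds screened at 7.5 µM in platelet-rich plasma)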 | 300,000 compounds, 0.22% hits | AID 1663, 2009;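 active = mean replicate score, as percent of positive control, at or above 50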
SENP7 block – SENP7 protease inhibitors, primary screen, biochemical, luminescence, uHTS; recombinant SENP7, Z-RLRGG-aminoluciferin luminescence, 40 min; Sentrin-specific protease 7 (Homo sapiens), Q9BQF6; inhibition, % at 5 µM; 330,000 compounds, 1.5% hits;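 active = inhibition above about 50% at the single test dose, limit read from the data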
SENP8 block-1 – human SENP8 protease inhibitors, primary screen, biochemical, fluorescence, Nedd8 protein substrate, uHTS; recombinant SENP8; 360,000 compounds, 0.64% hits; AID 602440, 2012; Sentrin-specific protease 8 (Homo sapiens), Q96LD8; inhibition, % at 20 µM; in the data active = inhibition mostly above about 40%, no sharp cut-off; inactive = mostly below about 27%
Target sequence (Q96LD8 whole entry, looked up): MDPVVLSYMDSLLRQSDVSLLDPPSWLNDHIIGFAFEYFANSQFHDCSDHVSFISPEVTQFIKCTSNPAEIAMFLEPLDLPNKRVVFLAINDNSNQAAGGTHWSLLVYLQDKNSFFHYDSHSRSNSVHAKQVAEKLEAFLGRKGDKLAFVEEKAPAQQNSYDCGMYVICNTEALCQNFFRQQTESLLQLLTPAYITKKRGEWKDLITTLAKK
SENP8 block-2 – SENP8 protease inhibitors, primary screen, biochemical, luminescence. Sentrin-specific protease 8 (Homo sapiens), Q96LD8. purified SENP8, Z-RLRGG-aminoluciferin cleavage. inhibition, % at 10 µM. 330,000 compounds, 1.2% hits; in the data active = inhibition above about 50%
SENP8 conf – human SENP8 protease inhibitors, confirmation, biochemical, Nedd8 protein substrate, single concentration; shares compounds with SENP8 block-1; purified SENP8, Nedd8-AMC/pro-Nedd8 cleavage fluorescence, 30 min; 1,400 compounds, 15% hits; inhibition, % at 25 µM; in the data active = inhibition mostly above about 39%, no sharp cut-off; inactive = mostly below about 34%
Large screens that a line does not name were inactive (follow-up assays come after a bar, where shown).

O=C(NN=Cc1ccc(N2CCOCC2)s1)c1ccc([N+](=O)[O-])cc1	SENP8 block-1 43 (no result: Platelet DG rel) | SENP8 conf inactive
Cc1onc(-c2ccccc2Cl)c1-c1nc(-c2ccccn2)no1	SENP8 block-1 41 | SENP8 conf inactive
Cc1ccc(NC(=O)c2sc(N)nc2-c2ccc([N+](=O)[O-])cc2)c(C)c1	SENP8 block-1 45 | SENP8 conf inactive
CCOC(=O)c1[nH]c(C)c(C(=O)OCC(=O)N2CCCCC2C)c1C (configuration not stated)	SENP8 block-1 41 | SENP8 conf inactive
COc1ccc(C(=O)Nc2ccc3ccccc3n2)cc1OC	none
COC(=O)CCCn1cc(CN2CC(N(C)C)CS2(=O)=O)nn1 (configuration not stated)	none (no result: SENP6 block, Platelet DG rel, SENP7 block, SENP8 block-2)
COc1ccc(C(=O)/C=C/c2ccc(N3CCCCC3)c([N+](=O)[O-])c2)cc1	none
COc1ccc(C(=O)NCC(=O)N2CCN(C(=O)c3ccco3)CC2)cc1	none
COc1cccc(C=Nc2ccc3c(c2)OCCO3)c1O	SENP8 block-1 53 | SENP8 conf inactive
CCCc1nc2ccccc2n1CCOc1ccccc1	SENP8 block-1 42.2 | SENP8 conf inactive
CN(C)c1cc[n+](/C(C(=S)Nc2ccc(SC(F)F)cc2)=C(/[O-])c2ccccc2)cc1	SENP8 block-1 44 | SENP8 conf inactive
O=C(COCc1ccccc1)N[C@@H]1c2ccccc2CC[C@@H]1OCc1ccccc1	none (no result: SENP6 block, Platelet DG rel, SENP8 block-2)
O=[N+]([O-])c1ccc(C=NNc2ccccc2)cc1	SENP8 block-1 44.3 (no result: SENP6 block, Platelet DG rel, SENP7 block, SENP8 block-2) | SENP8 conf inactive
Cc1cc2[nH]c(=O)cc(-c3ccccc3)n2n1	none
O=[N+]([O-])c1ccc(O)c(N=Cc2sc3ccccc3c2O)c1	none (no result: SENP6 block, SENP7 block, SENP8 block-2)
CC1(C)CC(=O)C(C=NCCN2CCN(C(=O)c3ccc(Br)cc3)CC2)=C(O)C1	none
Nc1cc(Cl)nc(N/N=C/c2ccccc2[N+](=O)[O-])n1	SENP8 block-1 52 | SENP8 conf inactive
c1ccc2[nH]c3cc4ncnc4cc3nc2c1	SENP8 block-1 48 | SENP8 conf 60
COc1ccc(Nc2nc(N)nc(CN3CCc4ccccc4C3)n2)cc1	SENP8 block-1 44 | SENP8 conf inactive
O=[N+]([O-])c1cccc(C=NNc2ccccc2)c1	none (no result: SENP6 block, Platelet DG rel, SENP7 block, SENP8 block-2)
O=C(CCC(=O)N1CCc2ccccc2C1)N1CCN(S(=O)(=O)c2ccccc2)CC1	SENP8 block-1 43 | SENP8 conf 64
C/C(=N\Nc1ccc(S(N)(=O)=O)cc1[N+](=O)[O-])c1ccc2c(c1)OCO2	SENP8 block-1 47 (no result: SENP6 block, SENP7 block, SENP8 block-2) | SENP8 conf inactive
CC(C)C[C@H](N)C(=O)N1CCC(C(=O)N[C@H](C(=O)NC(C)c2ccccc2)C(C)C)CC1 (some centres not stated)	SENP8 block-1 42 | SENP8 conf inactive
COc1ccc(-c2nc[nH]c2[N+](=O)[O-])cc1	SENP8 block-1 49 | SENP8 conf inactive
COc1ccc2[nH]c3c(c2c1)CCN1C(=O)C(CC(=O)NCCC2=CCCCC2)C[C@H](C(=O)N2CCCCC2)[C@@]31C (some centres not stated)	none (no result: SENP6 block, Platelet DG rel, SENP8 block-2)
CCOc1cc(NC2CS(=O)(=O)CC2O)c(OCC)cc1NC(=O)c1ccccc1 (configuration not stated)	SENP8 block-1 44 | SENP8 conf inactive
O=C(Oc1ccccc1[N+](=O)[O-])c1cccnc1	SENP8 block-1 46 | SENP8 conf inactive
C=CCN(c1ccc(F)cc1)S(=O)(=O)c1cc(C(=O)OCC(=O)N(C)C2CCS(=O)(=O)C2)ccc1Cl (configuration not stated)	none
O=C(O)c1ccccc1C(=O)Nc1ccccn1	none
COc1ccc(NC(=O)Nc2ccc(N3CCOCC3)c3nonc23)c(OC)c1	SENP8 block-1 44 | SENP8 conf inactive
